# Bioassay records deposited in PubChem by National Center for Advancing Translational Sciences (NCATS).
# Shown are actives, neighbours in structure and some others; about 7.8% of the full set was active somewhere.
# HCV inh: blocks hepatitis C virus; Huh7.5.1 HCVcc-Cre infection, luciferase reporter, 44 h; AID 651820; Potency, µM (top dose mostly 41.8 µM), for the others: top-dose activity change, negative = inhibition, most hits filed as inhibitors; hit rate 3.4% among 340,000; active = well fitted inhibition curve with a large enough effect; inconclusive = small, poorly fitted or top-dose-only effect, or another doubt; inactive = no such curve, though single readings can be large or run the other way; note: potency is the fitted concentration of half-maximal effect
#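 Antiviral activity was scored by luciferase reporter output from cells infected with HCVcc-Cre (~0.5 moi) in presence of compound, 44 h infection period, cells seeded 1,000/well 4 h prior.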
# Vaccinia mCherry: vaccinia inhibition (mCherry reporter); Vaccinia virus mCherry reporter infection, fluorescence; Potency, µM (titrated, usually from 36.5 µM), for the others: top-dose activity change, negative = inhibition, hits mostly inhibitors; hit rate 0.63% among 310,000; AID 720579; calls by dose curve; tested in A549 cells; note: potency is the fitted concentration of half-maximal effect; nearly all actives have a fitted effect of over 35% in size
# Vaccinia Venus: inhibitors of vaccinia virus (Venus reporter). hit rate 0.46% among 330,000. Potency, µM (top dose mostly 36.5 µM), for the others: at the top dose activity change, negative = inhibition, hits mostly inhibitors. Vaccinia virus Venus reporter expression, fluorescence; calls by dose curve; tested in A549 cells; note: potency is the fitted concentration of half-maximal effect; nearly all actives have a fitted effect of over 30% in size
# MARV entry inh: inhibitors of Marburg virus binding or cell entry; Marburg virus pseudotyped entry inhibition, cell reporter; Potency, µM (series often up to 37.8 µM), inactives show top-dose activity change, negative = inhibition, usual class: inhibitors; hit rate 1.8% among 300,000; calls by dose curve; tested in HEK293 cells; note: potency is the fitted concentration of half-maximal effect
# LASV entry inh: inhibitors of Lassa virus binding or cell entry. hit rate 1.2% among 300,000. AID 540256. Lassa virus pseudotype entry inhibition, cell reporter. Potency, µM (series often up to 37.9 µM), for inactives: top-dose activity change, negative = inhibition, most hits filed as inhibitors; calls by dose curve; tested in HEK293 cells; note: potency is the fitted concentration of half-maximal effect; nearly all actives have a fitted effect of over 50% in size
# HCMV inh: human cytomegalovirus inhibition; HFF cells, HCMV-luciferase reporter, 72 h; active compounds read low; activity change, negative = inhibition, % at 57.5 µM; hit rate 4.5% among 410,000; AID 1259415; in the data active = activity change below about -60%; inconclusive = no clear call, values can overlap the other calls; inactive = above about -39%
#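 Steps: HFFs plated, 16 h 37C; compounds added; HCMV-luciferase added to MOI 1 PFU/cell; 72 h 37C; OneGlo reagent, 5 min room temperature; luminescence read, normalized to controls.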
# The depositor's hits bear a star; i = inactive; ? = inconclusive; nt = no result shown; ! = a repeat was not active; [ ] = dose if it differs, or a comment. % is set by controls: 0 for no effect and ±100 for the full control effect.
SMILES,HCV inh,Vaccinia mCherry,Vaccinia Venus,MARV entry inh,LASV entry inh,HCMV inh
CCOc1ccc(Cc2c(C)[nH]c3ccc(C(=O)O)cc3c2=S)cc1,14%,i,-5%,-5%,?,-79*
CCOC(=O)c1c(NC(=O)COC(=O)Cc2n[nH]c(=O)c3ccccc23)sc(C(=O)N(C)C)c1C,?,i,-10%,2%,9%,27
COc1cc(C(=O)CC2(O)C(=O)N(Cc3ccccc3Cl)c3ccccc32)cc(OC)c1OC (centres undefined),nt,-10%,-6%,-26%[46.1 µM],?,-71*
COc1cc(NC(=O)c2nccn2C)cc(C(=O)Nc2cccc(C(F)(F)F)c2)c1,2.5µM*,?,?,nt,nt,26
COc1cc2c(cc1OC)-c1c(OC)c(OC)cc3c1[C@H](C2)[N+](C)(C)CC3,?,i,-4%,24%,0%,-74*
CCc1cnc2c(c1SCC(=O)c1ccc(Cl)cc1)c(=O)n(C)c(=O)n2C,nt,-18%,-16%,nt,-19%[46.1 µM],5
Cc1nn(-c2ccccc2)c(C)c1/C=N/NC(=O)CSc1nnc(SCc2ccccc2Cl)s1,?,-13%,-18%,?,2.1µM*,-18
Cc1cccc(CCn2c(=O)c3ccccc3n(CC(=O)Nc3ccccc3F)c2=O)c1,nt,-20%,-16%,5%[46.1 µM],?,-31
COc1ccc(NC(=O)NCCCN2CCN(c3cc(C)ccc3C)CC2)cc1,10µM*,?,-16%,nt,nt,-40
O=[N+]([O-])c1cc(C(F)(F)F)cc([N+](=O)[O-])c1NCCNC(=S)Nc1ccc(Cl)c(Cl)c1,?,?,?,?,?,-93*
Cc1c(C(=O)OC(C)C)sc(NC(=O)C2c3ccccc3Oc3ccccc32)c1C(=O)OC(C)C,nt,-30%,-21%,?,-21%[46.1 µM],-3
FC(F)Oc1ccc(/C=N/n2c(Cc3ccc(Br)cc3)n[nH]c2=S)cc1,-6%,-1%,-6%,-2%[46.1 µM],5µM*,-28
CCC(O)c1nc2ccccc2n1CCOc1cc(C)cc(C)c1 (centres undefined),nt,-1%,-19%,?,?,29
CCCN(Cc1ccccc1)C(=S)Nc1cccc(C(F)(F)F)c1,?,nt,nt,?,?,0
CCCS(=O)(=O)N1CCC(N2CCN(Cc3ccc(F)cc3)C(=O)C2=O)CC1,nt,-3%,0%,nt,-7%[46.1 µM],-5
Cc1cc2nc(C3CCN(Cc4nnnn4Cc4ccccc4)CC3)[nH]c2cc1C,?,-21%,?,?,-17%,19
O=C(CCl)Nc1ccc(Oc2cnc3ccccc3n2)cc1,?,nt,nt,?,21µM*,-104*
O=C1CCSC2(C(=O)N(Cc3ccc(F)cc3)c3ccccc32)N1c1ccc(F)c(F)c1 (centres undefined),nt,-25%,-20%,nt,15%[46.1 µM],0
CCCc1cc(=O)oc2cc(C)cc(OCC(=O)NC3CCN(Cc4ccccc4)CC3)c12,?,nt,nt,nt,nt,26
CCN1CCN(c2ccc(S(=O)(=O)N3CCCCC3)cc2NC(=O)c2ccc([N+](=O)[O-])o2)CC1,3.5µM*,4µM*,10µM*,?,?,-28
O[C@H]1CN(CC2CCCCC2)[C@@H](c2ccc(Cl)cc2)C[C@H]1n1cc(C2CC2)nn1,nt,nt,nt,nt,10µM*,nt
CCCC(=O)N(C)c1ccc(/C=C2\C=Cc3ccccc32)cc1,nt,?,-23%,nt,nt,nt
Cc1cc(C(F)(F)F)nc(SCC(=O)Nc2ccccc2)n1,-2%,nt,nt,23%,16%,-9
CCOc1cc(N2CCOCC2)c(OCC)cc1NC(=O)COC(=O)CCOc1ccc(C(C)(C)C)cc1,12%,i,-12%,5%,?,3
Cc1cccc(NC(=O)c2ccc3c(c2)OCCO3)c1,-6%,-9%,-7%,7.9µM*,?,18
SMILES,HCV inh,Vaccinia mCherry,Vaccinia Venus,MARV entry inh,LASV entry inh,HCMV inh
CCOc1ccccc1NC(=O)C(C)Sc1cc(-c2ccccc2)nc(C)n1 (centres undefined),nt,-16%,-12%,-22%[46.1 µM],-13%[46.1 µM],16
COc1ccc(CC(=O)NNc2ncnc3c2cnn3-c2ccc(C)cc2)cc1,5%,-13%,-8%,5%,-20%,14
COc1ccc(NC(=O)Cn2nnc(C(=O)NCCc3ccccc3)c2N)c(OC)c1,-21%,i[7.34 µM],0%[7.34 µM],nt,nt,?
O=C1CCC(=O)N1c1ccccc1OS(=O)(=O)c1ccccc1,31%,-6%,-7%,?,6%,-97*
COc1ccc(N(CC(=O)Nc2cc(C)on2)S(=O)(=O)c2ccc(Cl)cc2)cc1,14%,nt,-12%,0%[46.1 µM],-16%,-1
CCCCc1ccc(NC(=O)CSc2nc(=O)n(CCN(CC)CC)c3c2CCC3)cc1,?,?,-28%,?,?,9
CCCCN(CC)CCCNC(=O)Nc1sc2nc3n(c(=O)c2c1C)CCC(C)CC3 (centres undefined),nt,i,-5%,10µM*,nt,-37
Cc1ccc(CNC(=O)c2cnc3c(-c4ccccc4)c(C)nn3c2C)o1,nt,-4%,-1%,nt,25%[46.1 µM],-12
CC(Nc1oc(-c2ccc(COc3ccc(Cl)cc3)o2)nc1C#N)c1ccccc1 (centres undefined),nt,-25%,-15%,-14%[46.1 µM],-25%[46.1 µM],-74*
COc1cc(OC)c(NC(=O)CCCn2nc(C)c3sc4ccccc4c3c2=O)cc1Cl,nt,-13%,-17%,3.2µM*,?,-18
Cc1ccnc(NC(=O)c2cccc(S(=O)(=O)N3CCN(c4ccc(F)cc4)CC3)c2)c1,10µM*,-28%,-23%,?,1%[46.1 µM],-24
Cc1ccc(C)c(-n2cc(CNCCCn3cccn3)c(-c3ccccc3)n2)c1,?,-54%,-11%,10µM*,?,-65*
Cc1ccccc1/C=C(\C#N)c1nc(-c2ccc(Cl)cc2)cs1,nt,2%,-3%,-13%[46.1 µM],-1%[46.1 µM],-15
N#Cc1cc(-c2ccccc2)nc(Oc2ccccc2)n1,10µM*,nt,nt,nt,nt,?
O=C(NCc1ccc(Cl)cc1)C1(c2cccs2)CCOCC1,nt,-9%,3%,nt,-3%[46.1 µM],-9
O=C(c1cc(S(=O)(=O)N2CCN(c3ccccc3)CC2)ccc1Cl)N1CCCC(C(F)(F)F)C1 (centres undefined),7.9µM*,-8%,-29%,?,?,-82*
COc1ccc2oc(=O)c(C(=O)Nc3cccc(C(=O)O)c3)cc2c1,nt,-2%,10%,2.8µM*,4%[46.1 µM],107
O=C(N/N=C/c1cccs1)c1n[nH]c2c1CCCC2,-29%,?,?,?,2.2µM*,-85*
COc1cc2c(cc1NC(=O)CSc1nnc(Cc3cccs3)n1Cc1ccco1)oc1ccccc12,2µM*,nt,nt,?,-9%,43
Cc1cc(N=Cc2c(O)n(-c3ccc4c(c3)OCO4)c(=O)c3ccccc23)ccn1,-23%,nt,nt,?,?,-92*
COc1ccc(CCNC(=O)c2ccc3c(c2)N(Cc2ccc(Cl)cc2)C(=O)c2ccccc2S3)cc1OC,nt,-21%,-16%,nt,-29%[46.1 µM],?
COc1ccccc1N1CCN(C(=O)c2cc(-c3ccccc3)nc3c2cnn3C(C)C)CC1,nt,-10%,-16%,nt,nt,37
CCOC(=O)c1cc(C)n(CCc2ccccc2)c1C,?,i,?,-2%[46.1 µM],-3%,-1
